Source: the supplement of paper PMC6555819

Tests used:
Test in all cases: PBM binding z-score (relative to random genomic background probes); higher = stronger binding; sequences stand for … in GC…GCGATTGACAGCGTAGAATGAAGG
[1] = system: RARb homodimer (NR concentration 270 nM)
Summary of the method: (§1)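 Custom Agilent 4×180K protein-binding microarrays carried double-stranded probes, each with a 34-nt variable region. These regions held direct-repeat seeds, single-nucleotide variants, half-site ablations and random human genomic background sequences. Ligand-free nuclear receptor dimers were incubated on the arrays for 1 h, antibodies against each partner (one per run) detected binding, and scanned fluorescence was regression-normalized. Binding z-scores take the random background probes as reference.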

[2] = system: RARg:RXRa (NR concentration 270 nM, RXRa partner concentration 90 nM)
Summary of the method: as §1

[3] = system: RARg homodimer (NR concentration 270 nM)
Summary of the method: as §1

[4] = system: RXRa DBDmut IVT, anti-RXR (DBD mutation: RXRa K156A/R161A, NR concentration 90 nM)
Summary of the method: as §1

[5] = system: THRa:RXRa (NR concentration 90 nM, RXRa partner concentration 90 nM)
Summary of the method: as §1

[6] = system: THRa homodimer (NR concentration 90 nM)
Summary of the method: as §1

[7] = system: VDR homodimer (NR concentration 270 nM)
Summary of the method: as §1

[8] = system: VDR:RXRa (NR concentration 270 nM, RXRa partner concentration 90 nM)
Summary of the method: as §1

Row | Sequence | PBM binding z-score [1] | PBM binding z-score [2] | PBM binding z-score [3] | PBM binding z-score [4] | PBM binding z-score [5] | PBM binding z-score [6] | PBM binding z-score [7] | PBM binding z-score [8]
1 | CCTACTGGGCCACGAAAGGTCCTTGATTCAGTGA | 0.647 | 0.00978 | 0.301 | -0.311 | 0.686 | -0.289 | -0.692 | –
2 | TATACAGGGTCAAAGGGCAGAGTACGAATGTCGA | 4.22 | 6.33 | 5.48 | 3.14 | 3.98 | 1.48 | 3.82 | –
3 | ACTAGCAGGCCAAGGGTGACTCAAGATTAGTCCG | 0.337 | 0.341 | 0.646 | -0.454 | 0.239 | -0.521 | -0.791 | -0.401
4 | ATCGAAAGGTCGCAGGTGAGTATACCCACCCGAA | 3.04 | 4.73 | 4.6 | 0.648 | 2.57 | 0.171 | 0.597 | –
5 | AGTAGCAGGCCAAGGGTCACTCAAGATTAGTCCG | 3.98 | 4.29 | 3.86 | 0.553 | 2.76 | 0.326 | 1.46 | –
6 | CATACAGGGACAGCTAGGCCAGAGTAGGGACGGC | 0.286 | 0.368 | 0.718 | -0.689 | 0.703 | 0.148 | -0.709 | -0.582
7 | CCTAGTTGGGCAGGAGGTCACACACCGGATATGA | 3.48 | 3.98 | 3.52 | -0.0255 | 3.14 | 1.57 | 1.37 | –
8 | GCTAGTTTGTCAGTAAAAGGTCACACACCGGTCG | 5.18 | 5.07 | 4.23 | 1.18 | 3.6 | 1.61 | 2.4 | –
9 | ATCGAAAGGTCGAAGGTCAGTATACCCACCCGAA | 4.11 | 6.01 | 5.42 | 1.78 | 3.31 | 0.706 | 1.51 | –
10 | TAGCCTAGGTCATTCAGGCGCCAGTATAGAAAGC | 2.25 | 3.97 | 4.09 | 1.78 | 2.7 | 0.451 | 1.3 | –
11 | GATAGTTGGTCAGTAAAAGGTCACACACCGGTCG | 5.36 | 5.32 | 4.96 | 0.579 | 3.59 | 1.91 | 2.12 | –
12 | TCATATAGGTCAAAGGTGAAAGTCGGTGTGGTAA | 4.1 | 7.06 | 5.46 | 2.48 | 3.74 | 0.997 | 1.49 | 4.65
13 | TAGCCTAGGTCAAGCGGGCCAGTATAGTGTCGGC | 3.29 | 4.34 | 5.14 | 0.428 | 2.9 | 0.702 | -0.353 | 2.6
14 | ATCGAAAGGTCGAGTTGAGTATAGAGAAAGGGAA | 2.39 | 4.11 | 4.31 | 1.89 | 2.23 | -0.17 | 1 | –
15 | TTACCAAGGTTAAAGGTCGTTGATGCACGCCTTG | 3.04 | 5.05 | 3.09 | 1.88 | 3.63 | 0.88 | 2.29 | –
16 | CAAAGTAGGTCAAGAGGTCAAAGTCCGCTTCCCG | 5.78 | 8.31 | 7.92 | 2.89 | 4.21 | 1.84 | 4.84 | –
17 | CGTCAAAGTTCAAGCTAACGTAACAGAAAGCAGC | 3.86 | 5.65 | 6.4 | 4.63 | 1.86 | -0.403 | 3.69 | –
18 | ATCGAATGGTCGTGAGGTGAGTATACAGAAAGGC | 0.456 | 0.502 | 0.684 | -0.556 | 1.5 | 1.09 | 0.0134 | –
19 | CCTTCTGGGCCATTCAGAGGTCATTGATCATATG | 4.13 | 4.56 | 3.3 | 1.38 | 3.31 | 1.51 | 3.47 | 4.01
20 | GCTCGGAGGACAAGGTCACAGCTTTGTCCGTAGA | 3.72 | 4.76 | 4.75 | 1.17 | 3.79 | 3.04 | 1.96 | –
21 | TCTTGTAGGTCAAAGGTTAAGAAAGCCGAAGCCT | 3.84 | 7.23 | 5.61 | 1.98 | 3.76 | 0.452 | 0.881 | –
22 | GCTTACGGGTCAAAGGTTACAGCATGAATAGAAT | 3.57 | 7.1 | 5.1 | 2.74 | 3.93 | 0.157 | 1.75 | –
23 | ATCGAAAGGTCGACGAGGTGAGTATGCACCGTTT | 3.07 | 4.29 | 4.29 | 1.3 | 3.73 | 0.762 | 1.03 | –
24 | TGAATGAGGTTAAAGGTCAGGGAACGTGGCGTCG | 4.57 | 7.13 | 5.51 | 1.87 | 4.33 | 1.94 | 2.81 | –
25 | CGTCCAACGTCAGCAGGTCAGTGAAAGCGACGTG | 1.92 | 0.905 | 1.54 | -0.094 | 0.784 | -0.139 | -0.585 | –
26 | CCTGGCAGGCCAGGGTCACTCAAGCATTTCGCTT | 2.66 | 3.49 | 2.46 | -0.63 | 2.96 | 0.655 | 1.3 | –
27 | GATACACGGTCAAGGCCAGAGTACGCGTATTGAT | 1.73 | 1.54 | 2.53 | -0.0133 | 0.429 | -0.515 | 0.324 | –
28 | TAGCCTAGGTCATAGGGCCAGTATAGTACGCATC | 2.98 | 3.86 | 3.89 | 0.967 | 2.75 | 0.823 | 0.453 | –
29 | ATATGTGGGTTATCGGGTCATTCAGTTTGCGCAT | 3.15 | 2.99 | 2.07 | 1.99 | 3.45 | 3.41 | 4.15 | –
30 | CAAACTAGGTCACAGAGGACAAAGTCCGTGCGTA | 3.93 | 4.96 | 6.01 | 2.36 | 3.89 | 1.94 | 3.57 | –
